# Reference: PubChem BioAssay AID1159580 (chemical genetic matrix, 2015)
# Screen size: about 5,500 compounds; about 2,000 (36%) were called active. Not shown: some 18% with an inconclusive outcome. This is one part of the list. Values without a mark were called inactive. Cut-off read from the data, not from the text of the source: active = normalized growth mostly below about 0.91 (no sharp cut-off); inconclusive = no clear call, values can overlap the other calls; inactive = mostly above about 0.92.
# Experiment: chemical genetic growth profiling, strain panel (AID 1159580);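 note: tested at 20 µM; growth read once vehicle control cultures reached saturation at 30 °C; 1 = growth at the plate median or of vehicle wells; lower values mean less growth of the strain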
# Details: growth OD
compound,measurement,setting,value
C[C@]12CCC3c4ccc(O)cc4CCC3C1CCC2=O (stereo partly drawn),normalized growth,"S. cerevisiae deletion strains, locus YJR066W, strain TOR1, hits give low values",0.953
same,normalized growth,"S. cerevisiae deletion strains, locus YJR075W, strain HOC1, hits give low values",0.977
same,normalized growth,"S. cerevisiae deletion strains, locus YKL009W, strain mrt4, hits give low values",0.905
same,normalized growth,"S. cerevisiae deletion strains, locus YKL068W, hits give low values",1
same,normalized growth,"S. cerevisiae deletion strains, locus YKL085W, strain MDH1 (second series), hits give low values",1.02
same,normalized growth,"S. cerevisiae deletion strains, locus YKL085W, strain MDH1, hits give low values",1.02
same,normalized growth,"S. cerevisiae deletion strains, locus YKL160W, strain elf1, hits give low values",0.994
same,normalized growth,"S. cerevisiae deletion strains, locus YKR001C, strain vps1, hits give low values",0.854 (active)
same,normalized growth,"S. cerevisiae deletion strains, locus YKR026C, strain gcn3, hits give low values",1.02
same,normalized growth,"S. cerevisiae deletion strains, locus YKR091W, strain srl3, hits give low values",1.02
same,normalized growth,"S. cerevisiae deletion strains, locus YLL001W, strain dnm1, hits give low values",1.05
same,normalized growth,"S. cerevisiae deletion strains, locus YLL026W, hits give low values",0.999
same,normalized growth,"S. cerevisiae deletion strains, locus YLL041C, strain sdh2, hits give low values",1.02
same,normalized growth,"S. cerevisiae deletion strains, locus YLR027C, strain aat2, hits give low values",0.973
same,normalized growth,"S. cerevisiae deletion strains, locus YLR039C, strain RIC1, hits give low values",0.56 (active)
same,normalized growth,"S. cerevisiae deletion strains, locus YLR058C, strain SHM2, hits give low values",0.97
same,normalized growth,"S. cerevisiae deletion strains, locus YLR102C, strain apc9, hits give low values",1
same,normalized growth,"S. cerevisiae deletion strains, locus YLR113W, strain HOG1, hits give low values",0.98
same,normalized growth,"S. cerevisiae deletion strains, locus YLR221C, strain rsa3, hits give low values",1
same,normalized growth,"S. cerevisiae deletion strains, locus YLR258W, strain gsy2, hits give low values",0.975
same,normalized growth,"S. cerevisiae deletion strains, locus YLR262C, strain YPT6 (second series), hits give low values",0.609 (active)
same,normalized growth,"S. cerevisiae deletion strains, locus YLR262C, strain YPT6, hits give low values",0.558 (active)
same,normalized growth,"S. cerevisiae deletion strains, locus YLR268W, strain sec22, hits give low values",0.976
same,normalized growth,"S. cerevisiae deletion strains, locus YLR320W, strain mms22, hits give low values",0.873 (active)
same,normalized growth,"S. cerevisiae deletion strains, locus YLR330W, strain CHS5, hits give low values",1
same,normalized growth,"S. cerevisiae deletion strains, locus YLR342W, strain FKS1 (second series), hits give low values",0.882
same,normalized growth,"S. cerevisiae deletion strains, locus YLR342W, strain FKS1, hits give low values",1
same,normalized growth,"S. cerevisiae deletion strains, locus YLR357W, strain rsc2, hits give low values",1.04
same,normalized growth,"S. cerevisiae deletion strains, locus YLR370C, strain arc18, hits give low values",1.02
same,normalized growth,"S. cerevisiae deletion strains, locus YLR371W, strain rom2, hits give low values",1.02
same,normalized growth,"S. cerevisiae deletion strains, locus YLR384C, strain iki3, hits give low values",1.02
same,normalized growth,"S. cerevisiae deletion strains, locus YLR418C, strain cdc73, hits give low values",0.985
same,normalized growth,"S. cerevisiae deletion strains, locus YML016C, strain PPZ1, hits give low values",0.986
same,normalized growth,"S. cerevisiae deletion strains, locus YML032C, strain rad52, hits give low values",0.924
same,normalized growth,"S. cerevisiae deletion strains, locus YML120C, strain ndi1, hits give low values",1.03
same,normalized growth,"S. cerevisiae deletion strains, locus YML124C, strain tub3, hits give low values",1.02
same,normalized growth,"S. cerevisiae deletion strains, locus YMR058W, strain fet3, hits give low values",0.928
same,normalized growth,"S. cerevisiae deletion strains, locus YMR078C, strain ctf18, hits give low values",0.987
same,normalized growth,"S. cerevisiae deletion strains, locus YMR125W, strain sto1, hits give low values",1.06
same,normalized growth,"S. cerevisiae deletion strains, locus YMR129W, hits give low values",1.02
same,normalized growth,"S. cerevisiae deletion strains, locus YMR205C, strain PFK2, hits give low values",1.03
same,normalized growth,"S. cerevisiae deletion strains, locus YMR223W, strain ubp8, hits give low values",0.987
same,normalized growth,"S. cerevisiae deletion strains, locus YMR231W, strain pep5, hits give low values",0.993
same,normalized growth,"S. cerevisiae deletion strains, locus YMR307W, strain GAS1, hits give low values",0.797
same,normalized growth,"S. cerevisiae deletion strains, locus YNL067W, strain RPL9B, hits give low values",1
same,normalized growth,"S. cerevisiae deletion strains, locus YNL071W, strain lat1, hits give low values",0.937
same,normalized growth,"S. cerevisiae deletion strains, locus YNL183C, strain NPR1, hits give low values",0.936
same,normalized growth,"S. cerevisiae deletion strains, locus YNL209W, strain ssb2, hits give low values",1.02
same,normalized growth,"S. cerevisiae deletion strains, locus YNL233W, strain BNI4, hits give low values",0.976
same,normalized growth,"S. cerevisiae deletion strains, locus YNL248C, strain rpa49, hits give low values",0.956
same,normalized growth,"S. cerevisiae deletion strains, locus YNL250W, strain rad50, hits give low values",0.922
same,normalized growth,"S. cerevisiae deletion strains, locus YNL271C, strain bni1, hits give low values",0.966
same,normalized growth,"S. cerevisiae deletion strains, locus YNL298W, strain CLA4, hits give low values",0.902 (active)
same,normalized growth,"S. cerevisiae deletion strains, locus YNL307C, strain MCK1, hits give low values",0.96
same,normalized growth,"S. cerevisiae deletion strains, locus YNL322C, strain KRE1 (second series), hits give low values",1.05
same,normalized growth,"S. cerevisiae deletion strains, locus YNL322C, strain KRE1, hits give low values",1.01
same,normalized growth,"S. cerevisiae deletion strains, locus YNR049C, strain mso1, hits give low values",1.03
same,normalized growth,"S. cerevisiae deletion strains, locus YNR052C, strain pop2, hits give low values",0.917
same,normalized growth,"S. cerevisiae deletion strains, locus YOL006C, strain TOP1, hits give low values",0.838
same,normalized growth,"S. cerevisiae deletion strains, locus YOL012C, strain htz1",1.42
same,normalized growth,"S. cerevisiae deletion strains, locus YOL147C, strain pex11, hits give low values",1
same,normalized growth,"S. cerevisiae deletion strains, locus YOR001W, strain rrp6, hits give low values",0.946
same,normalized growth,"S. cerevisiae deletion strains, locus YOR061W, strain CKA2, hits give low values",0.969
same,normalized growth,"S. cerevisiae deletion strains, locus YOR069W, strain VPS5, hits give low values",1
same,normalized growth,"S. cerevisiae deletion strains, locus YOR070C, strain gyp1, hits give low values",0.997
same,normalized growth,"S. cerevisiae deletion strains, locus YOR080W, strain dia2, hits give low values",1.02
same,normalized growth,"S. cerevisiae deletion strains, locus YOR083W, strain WHI5, hits give low values",0.98
same,normalized growth,"S. cerevisiae deletion strains, locus YOR106W, strain vam3, hits give low values",1.02
same,normalized growth,"S. cerevisiae deletion strains, locus YOR136W, strain idh2, hits give low values",0.991
same,normalized growth,"S. cerevisiae deletion strains, locus YOR144C, strain elg1, hits give low values",0.999
same,normalized growth,"S. cerevisiae deletion strains, locus YOR184W, strain ser1, hits give low values",0.714 (active)
same,normalized growth,"S. cerevisiae deletion strains, locus YOR231W, strain MKK1, hits give low values",0.969
same,normalized growth,"S. cerevisiae deletion strains, locus YOR265W, strain rbl2, hits give low values",1
same,normalized growth,"S. cerevisiae deletion strains, locus YOR270C, strain vph1, hits give low values",0.831
same,normalized growth,"S. cerevisiae deletion strains, locus YOR290C, strain snf2, hits give low values",0.941
same,normalized growth,"S. cerevisiae deletion strains, locus YOR316C, strain cot1, hits give low values",0.991
same,normalized growth,"S. cerevisiae deletion strains, locus YPL051W, strain arl3, hits give low values",0.934
same,normalized growth,"S. cerevisiae deletion strains, locus YPL055C, strain LGE1, hits give low values",0.863
same,normalized growth,"S. cerevisiae deletion strains, locus YPL078C, strain atp4, hits give low values",0.954
same,normalized growth,"S. cerevisiae deletion strains, locus YPL106C, strain sse1, hits give low values",1.03
same,normalized growth,"S. cerevisiae deletion strains, locus YPL240C, strain hsp82, hits give low values",1.01
same,normalized growth,"S. cerevisiae deletion strains, locus YPL256C, strain CLN2, hits give low values",1.02
same,normalized growth,"S. cerevisiae deletion strains, locus YPR119W, strain clb2, hits give low values",1
same,normalized growth,"S. cerevisiae deletion strains, locus YPR141C, strain kar3, hits give low values",1
same,normalized growth,"S. cerevisiae deletion strains, locus YPR163C, strain tif3, hits give low values",0.927
same,normalized growth,"S. cerevisiae deletion strains, locus YPR167C, strain met16, hits give low values",0.998
same,normalized growth,"S. cerevisiae deletion strains, strain wtn01, hits give low values",0.967
same,normalized growth,"S. cerevisiae strains, strain wild type, hits give low values",1
